A selection: hits, their analogues and other compounds. The true share with any hit is near 1.4%.
KCNH2 3.1 inh – KCNH2 3.1 (human) potassium channel inhibition. U2OS KCNH2 3.1, thallium flux FluxOr; active compounds read low. activity change, % (tested at about 1.8 µM). 340,000 compounds, 0.95% hits. AID 720553;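 active = maximum activity change below -70%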;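 also: thallium influx rate constant from kinetic fluorescence after stimulation buffer; % is scaled to controls: 0 for no effect and ±100 for the full control effect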
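Measured as rate of thallium-driven FluxOr signal in transduced U2OS cells carrying the 3.1 channel, read kinetically for 2 min upon stimulation; values are rate constants scaled to DMSO control wells.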
PTHR1 ag – PTHR1 (human) receptor agonism; Q03431; HEK293 GP2 PTHR1 cells, GloSensor cAMP luminescence, 1 h; Potency, µM (highest dose often 115 µM), inactives show at the highest dose activation, most hits filed as activators; 410,000 compounds, 0.075% hits; AID 743266; also: potency is read from the fitted curve at half-maximal effect; nearly all actives have a fitted effect of over 55% in size
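HEK-293-derived GP2 cells expressing PTHR1 and a GloSensor cAMP reporter, 3,000/well, plated overnight, given luciferin plus IBMX (each 0.5 mM as added) for 1 h at 37 °C, then compound for 1 h at 37 °C. Luminescence was read after 15 min at room temperature.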
RXFP1 agonist – activates the human relaxin receptor RXFP1 | 370,000 compounds, 0.3% hits | AID 2676 | Potency, µM (titrated, usually from 57.5 µM), for inactives: top-dose activation, usual class: activators | Q9HBX9 | HEK293T-RXFP1 cAMP TR-FRET, 30 min; response scale: percent of porcine relaxin response, buffer zero; also: potency is read from the fitted curve at half-maximal effect; % is scaled to controls: 0 for no effect and ±100 for the full control effect; nearly all actives have a fitted effect of over 60% in size
Target sequence (Q9HBX9 whole entry, looked up): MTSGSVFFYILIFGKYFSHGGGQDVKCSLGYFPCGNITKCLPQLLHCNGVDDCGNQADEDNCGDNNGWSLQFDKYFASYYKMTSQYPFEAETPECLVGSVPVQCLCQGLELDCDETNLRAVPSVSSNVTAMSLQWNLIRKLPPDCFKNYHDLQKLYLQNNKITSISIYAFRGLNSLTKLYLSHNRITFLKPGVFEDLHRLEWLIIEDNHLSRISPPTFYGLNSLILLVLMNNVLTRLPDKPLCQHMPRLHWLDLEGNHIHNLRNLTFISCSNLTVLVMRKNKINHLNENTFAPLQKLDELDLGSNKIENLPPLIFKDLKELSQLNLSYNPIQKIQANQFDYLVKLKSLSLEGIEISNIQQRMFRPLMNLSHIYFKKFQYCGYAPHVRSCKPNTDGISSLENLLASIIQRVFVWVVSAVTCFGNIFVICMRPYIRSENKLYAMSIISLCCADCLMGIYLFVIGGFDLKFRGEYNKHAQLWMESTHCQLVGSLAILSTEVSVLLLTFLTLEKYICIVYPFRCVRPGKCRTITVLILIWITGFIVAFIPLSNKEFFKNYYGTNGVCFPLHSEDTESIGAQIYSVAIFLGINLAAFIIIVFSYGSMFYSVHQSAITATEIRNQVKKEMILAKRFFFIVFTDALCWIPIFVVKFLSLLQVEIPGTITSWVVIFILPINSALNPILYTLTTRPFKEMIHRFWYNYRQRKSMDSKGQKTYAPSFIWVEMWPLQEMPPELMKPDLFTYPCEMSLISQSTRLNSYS
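cAMP rise read by TR-FRET after 30 min, 37C compound exposure (up to 58 uM) in RXFP1-transfected HEK293 cells with Ro 20174 present. EC50 from Hill-equation fits, with 29 nM porcine relaxin as 100% and buffer as basal.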
KCNH2 WT inh – KCNH2 (human, wildtype) channel inhibition. U2OS, BacMam KCNH2, thallium flux FluxOr; active compounds read low. activity change, % at 1.84 µM. 340,000 compounds, 0.37% hits. AID 720551;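 active = maximum activity change below -70%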; also: % is scaled to controls: 0 for no effect and ±100 for the full control effect
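U2OS cells were transduced with wild-type KCNH2 virus (2.03 x 10^8 / mL) for 4 h at room temperature, then cultured overnight at 37 C. Thallium flux was read with FluxOr dye. Rate constants were normalized to DMSO controls.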
RXFP1 antagonist – blocks the human relaxin receptor RXFP1; Q9HBX9; HEK293-RXFP1, relaxin-stimulated cAMP HTRF, 30 min; active compounds read low; activity change, negative = inhibition, % at 57.5 µM; 350,000 compounds, 0.59% hits;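 active = activity change of -60% or lower, but not beyond a set lower limit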; also: % is scaled to controls: 0 for no effect and ±100 for the full control effect
GRP78 ERSR act – induces the endoplasmic reticulum stress response in human glioma cells; 420,000 compounds, 0.02% hits; U87-MG GRP78 promoter luciferase reporter, 16 h; Potency, µM, for the others: top-dose activation, most hits filed as activators; also: potency is read from the fitted curve at half-maximal effect; series mostly up to about 76 µM; % of control where 0% means no effect; nearly all actives have a fitted effect of over 35% in size
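Stably transfected U87-MG human glioma cells carrying a GRP78-based luminescent sensor were seeded at 1000 cells/well, pin-dosed with compounds and incubated 16 h. Luciferase reagent was then added, and end-point luminescence was read after 10 min at room temperature.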
Numbers without * were called inactive; [ ] = dose if it differs, or a comment. Unless noted, calls follow the shape of the dose curve; as a rule, active = well fitted curve in the direction sought with a large enough effect; inconclusive = small, poorly fitted or top-dose-only effect, or another doubt; inactive = no such curve, though single readings can be large; an effect the other way counts as inactive or inconclusive.

Results for O=C(Nc1onc2c1CCCC2)c1ccccc1 ?
PTHR1 ag: -1%; RXFP1 agonist: 2%; RXFP1 antagonist: -4; GRP78 ERSR act: -9%

What do the screens show for `O=C(NCCCc1ccccc1)c1ccc(CS(=O)Cc2ccc(Cl)cc2)o1` (stereo unspecified)?
KCNH2 3.1 inh: -85*; PTHR1 ag: -1%; RXFP1 agonist: -1%; KCNH2 WT inh: -44; RXFP1 antagonist: 3; GRP78 ERSR act: -2%

Results for Cc1ccc(N=C2NC(=O)/C(=C/C=C/c3ccco3)S2)cc1 ?
PTHR1 ag: -6%; RXFP1 agonist: 2%; KCNH2 WT inh: -4; RXFP1 antagonist: -67*; GRP78 ERSR act: 1%

How did O=C(c1ccc(Cl)cc1)N1CCC(O)(CSc2ccccc2)CC1 do in these assays?
KCNH2 3.1 inh: 11; PTHR1 ag: -3%[57.5 µM]; RXFP1 agonist: 1%; KCNH2 WT inh: -7; RXFP1 antagonist: -11; GRP78 ERSR act: -3%

What do the screens show for `COC(=O)[C@H](Cc1ccccc1)NC(=O)N1CCCCCC1`?
KCNH2 3.1 inh: -1; PTHR1 ag: inactive; RXFP1 agonist: 0%; RXFP1 antagonist: -6; GRP78 ERSR act: 4%

Results for COc1ccccc1Cc1nnnn1CC(=O)O ?
KCNH2 3.1 inh: -92*; PTHR1 ag: -1%; RXFP1 agonist: 2%; KCNH2 WT inh: 0; RXFP1 antagonist: 9; GRP78 ERSR act: -2%

Results for CCOC(=O)N1CCN(C(=O)C2CCN(C(=O)Nc3ccccc3)CC2)CC1 ?
KCNH2 3.1 inh: 7; PTHR1 ag: inactive; KCNH2 WT inh: 2; RXFP1 antagonist: -12; GRP78 ERSR act: -1%

What do the screens show for `CCOC(=O)c1c(-c2ccc(C)cc2)csc1NC(=O)c1cc(=O)c2cc(C)ccc2o1`?
PTHR1 ag: 4µM*; RXFP1 agonist: -1%; RXFP1 antagonist: 12

Results for COC(=O)C(C)(C)ONC(=O)Nc1ccccc1Cl ?
KCNH2 3.1 inh: 0; PTHR1 ag: inactive; RXFP1 agonist: 0%; KCNH2 WT inh: 3; RXFP1 antagonist: -65*; GRP78 ERSR act: -1%

Results for OCCNCc1ccc(-c2ccccc2)cc1 ?
KCNH2 3.1 inh: 2; PTHR1 ag: 2%; RXFP1 agonist: 0%; KCNH2 WT inh: 2; RXFP1 antagonist: 25; GRP78 ERSR act: 0%

What do the screens show for `O=C(NC1CCN(Cc2ccc(Cl)cc2Cl)CC1)c1ccccc1`?
KCNH2 3.1 inh: -84*; PTHR1 ag: -15%; RXFP1 agonist: 1%; KCNH2 WT inh: -2; RXFP1 antagonist: -16; GRP78 ERSR act: -9%

Results for O=S(=O)(Nc1c(S(=O)(=O)c2ccccc2)c2nc3ccccc3nc2n1C1CCCCC1)c1ccccc1 ?
KCNH2 3.1 inh: -18; PTHR1 ag: -29%; RXFP1 agonist: 5%; KCNH2 WT inh: -17; RXFP1 antagonist: -72*; GRP78 ERSR act: 0%

How did COc1cccc(CNC(=O)c2cc(S(=O)(=O)N3CCOCC3)cn2C)c1 do in these assays?
KCNH2 3.1 inh: -10; PTHR1 ag: -13%; RXFP1 agonist: 0%; KCNH2 WT inh: -4; RXFP1 antagonist: -82*; GRP78 ERSR act: -1%

Results for Cc1ccc(S(=O)(=O)N2CCCCC2)cc1 ?
KCNH2 3.1 inh: 1; PTHR1 ag: -17%; RXFP1 agonist: 0%; KCNH2 WT inh: 2; RXFP1 antagonist: 1; GRP78 ERSR act: -2%

What do the screens show for `COc1ccc(NC(=O)CSc2nc(-c3ccc(OC)cc3)[nH]c2-c2ccc(F)cc2)cc1`?
PTHR1 ag: inconclusive; RXFP1 agonist: 1%; RXFP1 antagonist: -20; GRP78 ERSR act: -4%

What do the screens show for `COc1ccc([C@H]2[C@@H](C#N)[C@H](C#N)N3CCCN23)cc1`?
KCNH2 3.1 inh: -98*; PTHR1 ag: -7%[57.5 µM]; RXFP1 agonist: 0%; KCNH2 WT inh: 1; RXFP1 antagonist: -11; GRP78 ERSR act: -3%

How did CS(=O)(=O)c1ccc(C(=O)OCC(=O)NC(=O)NC2CCCCC2)cc1[N+](=O)[O-] do in these assays?
GRP78 ERSR act: -12%

Results for COc1cc2c(c(OC)c1OC)-c1c(cc3c(c1OC)OCO3)CC(C)C(C)C2 (stereo unspecified) ?
GRP78 ERSR act: -6%

What do the screens show for `CCC(Oc1ccccc1)C(=O)N1CCN(C(=O)C(CC)Oc2ccccc2)CC1` (stereo unspecified)?
KCNH2 3.1 inh: 0; PTHR1 ag: inactive; RXFP1 agonist: -1%; KCNH2 WT inh: 18; RXFP1 antagonist: 2; GRP78 ERSR act: -3%

Results for CC(Sc1nnnn1C1CCCC1)C(=O)Nc1cccc(S(=O)(=O)N2CCOCC2)c1 (stereo unspecified) ?
KCNH2 3.1 inh: -9; PTHR1 ag: inactive; RXFP1 agonist: 0%; KCNH2 WT inh: -18; RXFP1 antagonist: 4; GRP78 ERSR act: -3%

Results for Cc1cc(C)nc(NS(=O)(=O)c2ccc(NC(=O)CSc3nc(-c4ccccc4)c(C#N)c(=O)[nH]3)cc2)n1 ?
KCNH2 3.1 inh: 0; PTHR1 ag: inactive; RXFP1 agonist: 18µM*; KCNH2 WT inh: -9; RXFP1 antagonist: 19; GRP78 ERSR act: -2%

Results for Cc1nccn1-c1c2c(c(C#N)c3nc4ccccc4n13)CCCC2 ?
KCNH2 3.1 inh: 4; PTHR1 ag: inactive; KCNH2 WT inh: 0; RXFP1 antagonist: -6; GRP78 ERSR act: -3%

How did CN(CCc1ccccc1)C(=O)c1ccc(NC(=O)Cc2ccc(NC(=O)C3CCN(C(=O)C4CCCC4)CC3)cc2)cc1 do in these assays?
KCNH2 3.1 inh: 10; PTHR1 ag: -84%; KCNH2 WT inh: 1; GRP78 ERSR act: -3%

What do the screens show for `O=C(NCCc1nc2ccccc2[nH]1)/C(=C/c1ccc2c(c1)OCO2)NC(=O)c1ccccc1Cl`?
KCNH2 3.1 inh: -77*; PTHR1 ag: -16%; RXFP1 agonist: -1%; KCNH2 WT inh: inconclusive; RXFP1 antagonist: -6; GRP78 ERSR act: -4%

What do the screens show for `CC(C)n1c(SCC(=O)N2CCN(C(=O)c3ccco3)CC2)nc2c1c(=O)n(C)c(=O)n2C`?
KCNH2 3.1 inh: -25; PTHR1 ag: inactive; RXFP1 agonist: 14µM*; KCNH2 WT inh: -1; RXFP1 antagonist: 17; GRP78 ERSR act: -7%
